Consider 125 compounds from PubChem BioAssay AID492998 (Southern Research Specialized Biocontainment Screening …, 2010).

Molecules are shown by their SMILES. About 550 (24%) of roughly 2,300 compounds were called active. The rule behind the calls is not given here. The list is a sample of the results. Entries with a potency or affinity are not part of this list.

The assay in a line: Vero E6 cell cytotoxicity, dose response, cytotoxicity control for non-replicating M. tuberculosis project, secondary assay (AID 492998). The settings on record: series mostly up to 20 µM.
With `Cn1c(SCCOc2cccc(Cl)c2)nnc1-c1ccncc1`, the compound was called inactive.
With `O=C(Oc1ccccc1)c1cccc(COC(=O)c2cnccn2)c1` the entry was “inactive”; with `O=S(=O)(c1ccc(Cl)c2ccccc12)N1CCCC1`, “inactive”.
To `c1ccc(-c2noc(CC3CCCCC3)n2)nc1` belongs “inactive”; to `O=C(COc1ccc(Cl)cc1)Nc1ccc2[nH]ncc2c1`, “inactive”; to `CCOC(=O)C(C)Oc1ccc(OCc2ccccc2)cc1` (stereo not given), “inactive”.
For the compound `CC(C)c1ccc(OCC(=O)NCc2ccccc2)cc1`, the outcome was inactive.
With `Cc1cccc(NC(=O)c2ccc(OC3CSC3)cc2)c1` the entry was “inactive”; with `O=C(CCNc1ccc(Cl)cc1)c1cccs1`, “inactive”.
With `O=C(N/N=C/c1ccc([N+](=O)[O-])o1)c1ccc(NS(=O)(=O)c2cccs2)cc1` the entry was “inactive”.
With `O=C(c1cccs1)N1CCN(c2ccc(Cl)cc2)CC1` the entry was “inactive”; with `O=[N+]([O-])c1ccc(N2CCN(Cc3ccc([N+](=O)[O-])o3)CC2)cc1`, “inactive”; with `O=C(NNC(=O)c1cccs1)c1ccc(Br)o1`, “inactive”.
Turning to `Cc1ccc(CC(=O)N2CCN(c3ccc([N+](=O)[O-])cc3)CC2)cc1`, the compound was classed as inactive.
Take `O=[N+]([O-])c1ccc(CN2CCN(c3ccccc3)CC2)o1`: the compound was called inactive.
For the compound `O=C1CCCC(O)=C1C=Nc1ccc2c(c1)oc1ccccc12`, the outcome was inactive.
On to `CCCCCCOc1ccc(C(=O)O)cc1C#N`, for which the outcome was inactive.
To `CCC(=O)c1ccc(OC(=O)c2ccc(Br)o2)cc1` belongs “inactive”; to `Cc1cccc2nc(CSc3nc4cc([N+](=O)[O-])ccc4s3)cn12`, “inactive”.
With `Cc1nc2scc(-c3ccccc3)c2c(=O)o1` the entry was “inactive”; with `C=CCn1c(C)cc(C2=NNC(=NCc3ccccc3)SC2)c1C`, “inactive”; with `Cc1ccc2c(c1)c1c3n2CCN=C3CCC1`, “inactive”.
Consider `CCNC(=O)COC(=O)c1ccc(-c2nc3ccccc3s2)s1`, for which the result was inactive.
To `O=C(N/N=C/c1ccc[nH]1)c1ccncc1` belongs “inactive”.
With `Cc1ccsc1/C=N/NC(=O)c1ccncc1` the entry was “inactive”.
With `Cc1ccc(/C=N/NC(=O)c2ccncc2)o1` the entry was “inactive”; with `O=C(N/N=C/c1cccc2nccnc12)c1ccncc1`, “inactive”; with `Clc1ccccc1CSc1nnc([C@@H]2CCCN2)o1`, “inactive”.
As for `Cc1cccc(Cc2cnc(NC(=O)C3=NCCN3)s2)c1`, the compound was classed as inactive.
Take `C=C[C@]1(C)C=C2CCC3[C@](C)(CCC[C@@]3(C)C(=O)O)C2CC1` (stereo not given in full): the compound was called inactive.
With `S=C1NC2(CCCC2)N=C1c1ccccc1` the entry was “inactive”; with `Cc1ccc(C)c(NC(=O)COC(=O)c2cc3ccccc3oc2=O)c1`, “inactive”; with `CN1CCC(O)(c2ccccc2)C(C(=O)c2ccccc2)C1` (stereo not given), “inactive”.
With `Cc1cccc(N2CCN(C(=O)Cn3sc4nc(C)cc(C)c4c3=O)CC2C)c1` (stereo not given) the entry was “inactive”.
With `CCCOC(=O)NC1CCS(=O)(=O)C1` (stereo not given) the entry was “inactive”.
Take `Cc1csc(NC(=O)c2cc([N+](=O)[O-])cc([N+](=O)[O-])c2)n1`: the result was inactive.
With `O=C(CN1CCN(c2ccc([N+](=O)[O-])cc2)CC1)Nc1ccccn1` the entry was “inactive”.
With `CC(C)(C)c1csc(NC(=O)c2ccccc2O)n1` the entry was “inactive”; with `O=C(Nc1nnc(COc2ccc(Cl)cc2)s1)c1ccco1`, “inactive”.
With `O=C(Nc1nccs1)c1ccc(COc2ccc(Cl)cc2)o1` the entry was “inactive”; with `O=C(Nc1ncccn1)c1ccc([N+](=O)[O-])o1`, “inactive”.
For the compound `Fc1cccc2sc(N3CCCC3)nc12`, the result was inactive.
As for `O=C(CCC1CCCC1)NCc1ccccn1`, the result was inactive.
With `CCN(CC)S(=O)(=O)c1ccc(C(=O)OCn2nnc3ccccc3c2=O)cc1` the entry was “inactive”; with `Nc1ccc(Br)c2cccnc12`, “inactive”; with `CCN(CC)c1ccc(-c2sc(Nc3ccccc3)n[n+]2-c2ccc(F)cc2)cc1`, “inactive”.
As to `Cc1cc(C(=O)N/N=C/c2cccc(Cl)c2Cl)no1`, the outcome was inactive.
To `CSc1ccc(NC(=O)Nc2cccn(Cc3ccccc3)c2=O)cc1` belongs “inactive”.
With `CCN(CC)c1ccc(NC2CC(=O)N(CCc3ccc(OC)cc3)C2=O)cc1` (stereo not given) the entry was “inactive”; with `CN1C(c2ccccc2)CC(=NO)CC1c1ccccc1` (stereo not given), “inactive”; with `COc1ccc(-c2nnc(NC(=O)C3=COCCO3)o2)cc1`, “inactive”.
With `COc1ccc(-c2nnc(SCC(C)C)o2)cc1` the entry was “inactive”.
With `O=C(COc1ccccc1)Nc1nnc(-c2ccc3c(c2)CCCC3)o1`, the compound was called inactive.
Turning to `O=C(CNC(=O)c1ccc(Br)cc1)c1ccc(Br)cc1`, the result was inactive.
With `COC(=O)COc1ccc(-c2ccc(F)cc2)cc1C=O` the entry was “inactive”.
To `CC(=O)Nc1ccc(OC(=O)c2ccc(Br)c([N+](=O)[O-])c2)cc1` belongs “inactive”; to `CC(C)C1O/C(=N/C(=O)Nc2ccc(Cl)c(Cl)c2)NC1=O` (stereo not given), “inactive”; to `COc1n[nH]c(C(=O)Nc2cc(F)ccc2C)c1[N+](=O)[O-]`, “inactive”.
With `CC(C)(C)NC(=O)COC(=O)c1snc(C(=O)NC2CCCCC2)c1N` the entry was “inactive”.
For the compound `COc1ccc(NC(=O)COc2ccc3c(c2)CCC3)cc1`, the call was inactive.
With `O=C(OCC(=O)c1c[nH]c2ccccc12)c1ccc([N+](=O)[O-])s1` the entry was “inactive”.
With `O=C(CN1CCOCC1)N/N=C/c1ccc(-c2ccc(Br)cc2)o1` the entry was “inactive”; with `O=C(CCSc1nnc(-c2ccncc2)o1)Nc1cccc(Cl)c1`, “inactive”; with `CCc1ccc(OCCCC(=O)Nc2nccs2)cc1`, “inactive”.
To `COc1ccc(C(=O)C2CCCN(C(=O)c3ccc(CSC)o3)C2)cc1F` (stereo not given) belongs “inactive”; to `CSc1ccc(C(=O)C2CCCN(Cc3cc4ccccc4[nH]3)C2)cc1` (stereo not given), “inactive”.
As for `O=C(CCS(=O)(=O)c1ccc(Cl)cc1)Oc1ccc2c(c1)OCO2`, the outcome was inactive.
To `CC1=NN(C(=O)COc2ccccc2)C(O)(c2ccccc2)C1` (stereo not given) belongs “inactive”; to `CC(Cc1cccs1)NC(=O)c1cccc(Cl)c1` (stereo not given), “inactive”.
To `CCc1ccc(NC(=O)C(=O)NNC(=O)c2cccc(OC)c2)cc1` belongs “inactive”; to `Cc1ccc(C(=O)Oc2cccc(-n3cnnn3)c2)cc1`, “inactive”; to `CCOC(=O)c1csc(-c2snnc2C)n1`, “inactive”.
For `O=C(NNC1=C(C(=O)C(F)(F)F)CCC1)c1ccccc1Cl`, the compound was classed as inactive.
To `N#CC1=C(N)Oc2n[nH]c(-c3cccnc3)c2C1c1ccc([N+](=O)[O-])o1` (stereo not given) belongs “inactive”; to `Cc1ccc(-c2nc3ccccn3c2Nc2ccccc2)o1`, “inactive”.
To `Cc1ccc(-c2nnc(NC3CCCC3)s2)cc1` belongs “inactive”.
To `CCOC(=O)c1c(C)nc2cc(C)ccn12` belongs “inactive”.
As for `Cc1c(-c2ccc(Br)cc2)nc2ccccn12`, the outcome was inactive.
With `FC(F)(F)c1ccc(-c2nnc(-c3cccnc3)o2)cc1` the entry was “inactive”; with `CCOC(=O)c1ccc(N=CC2=C(O)CC(C)(C)CC2=O)cc1`, “inactive”.
To `O=C(c1nnc(-c2ccc(Cl)cc2)o1)C1CCCC1` belongs “inactive”; to `COc1ccc(CNC(=O)COC(=O)C2CC3C=CC2C3)cc1` (stereo not given), “inactive”; to `CSc1ccc(COC(=O)CCS(=O)(=O)c2ccc(C)cc2)cc1`, “inactive”.
With `Cc1cc(OCCCn2ccnc2)ccc1C(C)C` the entry was “inactive”.
For the compound `C=C1Cn2c(nnc2-c2ccc(Cl)cc2)S1`, the call was inactive.
To `Cc1cccc(OC(=O)c2ccc3nccnc3c2)c1` belongs “inactive”.
On to `CCOC(=O)CN(C#N)c1nc(N(C)C)nc(N(C)C)n1`, for which the compound was classed as inactive.
To `Cc1cc(OCCCCn2ccnc2)cc(C)c1Cl` belongs “inactive”; to `O=C(COC(=O)c1ccccc1Br)Nc1ccccc1F`, “inactive”.
With `O=C(NCc1ccc2c(c1)OCO2)c1ccc(Cl)s1` the entry was “inactive”; with `Cc1cccc(Cn2ccc(NC(=O)c3ccc4c(c3)OCO4)n2)c1`, “inactive”.
With `CCc1ccc(NC(=O)COc2ccc3c(c2)OCO3)cc1` the entry was “inactive”; with `CCOC(=O)c1csc(COc2ccc(OC)cc2)n1`, “inactive”.
In the case of `CC1(c2nnc(Cc3ccccc3)o2)CC(c2ccccc2[N+](=O)[O-])=NO1` (stereo not given), the compound was classed as inactive.
To `Cc1ccc(CNC(=O)c2cnccn2)cc1` belongs “inactive”.
With `Cc1ccc(C(=O)Nc2nccs2)cc1` the entry was “inactive”.
In the case of `CN1C(=O)CC(N2CCC(c3nc4ccccc4s3)CC2)C1=O` (stereo not given), the call was inactive.
Consider `O=C(CNC(=O)c1ccccc1F)OCc1csc(-c2ccccc2)n1`, for which the compound was called inactive.
With `O=C(CCSc1ccc(Cl)cc1)NC1CCCC1` the entry was “inactive”; with `FC(F)c1nnc2ccc(Cl)nn12`, “inactive”; with `Cc1ncsc1CCOC(=O)c1ccc([N+](=O)[O-])cc1`, “inactive”.
With `CN(C)S(=O)(=O)c1ccc(C(=O)Oc2ccccc2)cc1` the entry was “inactive”; with `CCOC(=O)c1c(-c2ccc(C)o2)csc1NC(=O)CN1CCCCC1`, “inactive”; with `O=C(N/N=C/c1ccc[nH]1)c1cccnc1`, “inactive”.
With `O=C(NNC(=O)C12CC3CC(CC(C3)C1)C2)c1cnccn1` the entry was “inactive”.
Regarding `O=C(OCC(=O)C12CC3CC(CC(C3)C1)C2)c1ccccn1`, the compound was classed as inactive.
With `O=C(NC(=S)NNC(=O)[C@H]1C[C@@H]1c1ccccc1)c1cccc(F)c1` the entry was “inactive”; with `O=C(Nc1ncccc1O)c1ccc(Oc2ccccc2)cc1`, “inactive”.
With `COc1ccc(OCC(=O)NNC(=O)c2ccccn2)cc1` the entry was “inactive”.
To `COc1ccc(C(=O)N/N=C/c2cccc3cccnc23)cc1` belongs “inactive”.
Take `O=C(COc1ccc(Cl)cc1)NNC(=O)c1ccccn1`: the compound was called inactive.
`COc1cccc2[nH]c3c(Cl)ncnc3c12`: the compound was called inactive.
As to `CC1CCCN(CCSc2ccc(Cl)cc2)C1` (stereo not given), the compound was called inactive.
For the compound `O=C(COc1ccc2ccccc2c1)Nc1ccncc1`, the compound was classed as inactive.
With `O=C1C=CC(=O)N1N(c1ccccc1)c1ccccc1` the entry was “inactive”; with `O=C(c1cccc2cccc(O)c12)N1CCCCC1`, “inactive”; with `Cn1c(SCc2c(F)cccc2Cl)nc2c(c1=O)SCC2`, “inactive”.
With `Cc1cccc(NC(=O)CCSc2nnc(Cc3ccccc3)o2)c1` the entry was “inactive”; with `O=C(COC(=O)CCC(=O)c1ccc(F)cc1)Nc1ccc(F)cc1F`, “inactive”.
With `CC(/C=C/c1ccco1)=N/NC(=O)c1ccc(C)nc1` the entry was “inactive”.
For the compound `COc1ccc(OCC(=O)N/N=C2\CCc3ccccc32)cc1`, the compound was classed as inactive.
With `CCOc1ccccc1NC(=O)COn1nnc2ccc(Cl)cc21` the entry was “inactive”.
To `COc1ccc(CN=C(C#N)C2=C(O)c3ccccc3C2=O)cc1` belongs “inactive”.
To `COc1cccc(NC(=O)c2cnc(SC)nc2)c1` belongs “inactive”.
Regarding `COc1cccc(NC(=O)c2ccc(C(=O)c3ccccc3)o2)c1`, the call was inactive.
